PubChem BioAssay AID624117 (National Center for Advancing Translational Sciences (NCATS), 2012)
Inconclusive results are not listed. A number with no mark means an inactive call. Calls follow the shape of the dose curve; as a rule, active = well fitted curve in the direction sought with a large enough effect; inconclusive = small, poorly fitted or top-dose-only effect, or another doubt; inactive = no such curve, though single readings can be large or run the other way.

Test: qHTS Assay for Rab9 Promoter Activators: Hit Validation Using Renilla Luciferase Read-Out; also: % of control where 0% means no effect
Settings: Huh7 NPC1 promoter Renilla luciferase reporter, 24 h; series mostly up to 76.9 µM; activation (negative = inhibition): at the top concentration
Text: Niemann Pick Type C (NPC) is a rare neurodegenerative lipidosis that is characterized by lipid storage in the endosomal/lysosomal system. Treatment modalities for this devastating disease are currently non-existent due to the severe obstacles associated with accessing the central nervous system with proteins or genes. The majority of mutations causing NPC disease are missense mutations that are distributed throughout the length of the NPC1 protein, with the most prevalent being the I1061T allele. Although NPC1 mutant proteins may be functional, they are typically trapped in the ER due to misfolding. […] We have developed and optimized a cell based renilla luciferase reporter assay in 1536 well format for the identification of up-regulators of the mutant NPC1 promoter. This assay presents data on the validation of hits from the primary screen, which used a firefly luciferase read-out. NIH Chemical Genomics Center [NCGC] NIH Molecular Libraries Probe Production centers Network [MLPCN] MLPCN Grant: MH089375 Assay Submitter (PI): Yiannis A. Ioannou
Huh7 cells stably expressing NPC promoter-luciferase will be seeded at 1,500 cells/well in 5 uL in 1,536-well white opaque plates with 23 nL/well of compound in DMSO solution. The assay plates will be incubated at 37 deg C for 24 hours, after which 3 uL/well BriteLite plus luciferase detection reagent mixture (Perkin Elmer) will be added. Luminescence signal will be measured in a ViewLux plate reader (Perkin Elmer) after a 10 minute incubation at the room temperature.
With `CN(C)C(=O)[C@H]1C[C@H]1[C@@H](O)[C@H](CO)NC(=O)[C@H](COCc1ccccc1)NC(=O)OC(C)(C)C` the “activation (negative = inhibition)” value was -12%. For `O=C(COC(=O)c1ccc(-c2nnc(-c3ccccc3)o2)cc1)c1ccccc1`, the “activation (negative = inhibition)” value was -23.9%. In the case of `O=[N+]([O-])c1cnccc1Nc1ccc(F)cc1`, the “activation (negative = inhibition)” value is reported as 7.9%. With `CCCOP(=O)(c1ccc(N(C)C)cc1)C(O)c1cccnc1` (stereo not given) the “activation (negative = inhibition)” value was -3.35%. For `CNC(=O)Cn1nc(C)c2ccccc2c1=O`, the “activation (negative = inhibition)” value was -4.32%. In the case of `O=C(C1COc2ccccc2O1)N1CCN(S(=O)(=O)c2ccccc2)CC1` (stereo not given), the “activation (negative = inhibition)” value is reported as 5.12%. In the case of `O=C(CCCN1C(=O)C(c2ccccc2)Oc2cccnc21)Nc1ccccc1Cl` (stereo not given), the “activation (negative = inhibition)” value is reported as 3.99%. With `CC1(C)CC(=O)c2c(O)c(-c3ccccc3)c(=O)n(-c3ccccc3)c2C1` the “activation (negative = inhibition)” value was -3.78%. For `COc1ccc(-c2cc(C(=O)Nc3ccccc3F)on2)cc1`, the “activation (negative = inhibition)” value was 1.74%. With `COc1ccc([N+](=O)[O-])cc1COc1ccc2c(-c3ccccc3)cc(=O)oc2c1` the “activation (negative = inhibition)” value was 3.67%. With `COc1ccc(NC(=S)NNC(=O)c2cccs2)cc1` the “activation (negative = inhibition)” value was 10.2%. In the case of `COC(=O)c1ccc(NC(=O)c2ccc3nc(C)sc3c2)cc1`, the “activation (negative = inhibition)” value is reported as 7.49%. With `CCOC(=O)CSc1nc2cc3c(cc2cc1C#N)OCO3` the “activation (negative = inhibition)” value was 2.66%. In the case of `Cc1noc(/C=C/N(C)C)c1S(=O)(=O)N1CCCC(C(=O)N2CCCCC2)C1` (stereo not given), the “activation (negative = inhibition)” value is reported as -7.89%. For `CCC(=O)N1c2ccccc2NC2=C(C(=O)CCC2)C1c1ccc(N(C)C)cc1` (stereo not given), the “activation (negative = inhibition)” value was 4.45%. In the case of `NC(=O)COC(=O)c1ccc2noc(-c3ccccc3)c2c1`, the “activation (negative = inhibition)” value is reported as -10.5%. With `Cn1c(CCN2CCN(c3ccccc3)CC2)nc2cc(NC(=O)c3ccco3)ccc21` the “activation (negative = inhibition)” value was 11%. For `COCCNC(=O)Cn1nc(-c2ccccc2)c2ccccc2c1=O`, the “activation (negative = inhibition)” value was -22.4%. With `Cc1ccc2c(c1)sc1nc(=O)n(-c3ccccc3)c(=O)n12` the “activation (negative = inhibition)” value was -17.1%. With `O=S(=O)(c1cccs1)N1CCN(c2ncccn2)CC1` the “activation (negative = inhibition)” value was -5.33%. For `NC(=O)C1(NC(=O)[C@@H]2CC3(CC(c4cccc(NC(=O)[C@@H]5CCC(=O)N5)c4)=NO3)CN2C(=O)c2ccccc2)CC1` (stereo not given in full), the “activation (negative = inhibition)” value was 4.72%. In the case of `CC(Sc1nnc(C(F)(F)F)n1C)C(=O)Nc1ccc(S(N)(=O)=O)cc1` (stereo not given), the “activation (negative = inhibition)” value is reported as -17.9%. For `Cc1ccc(NC(=O)c2cccc(N3C(=O)CCC3=O)c2)nc1`, the “activation (negative = inhibition)” value was -4.93%. For `Cc1ccc(C(=O)NC2CCN(CC(=O)Nc3c(C)cc(C)cc3C)CC2)cc1`, the “activation (negative = inhibition)” value was -2.1%. In the case of `Nc1c(N(CCO)C(=O)/C=C/c2ccco2)c(=O)[nH]c(=O)n1Cc1ccccc1`, the “activation (negative = inhibition)” value is reported as -0.0645%. With `CCOC(=O)c1ccc(NC(=O)Oc2cc(C)c(Cl)cc2C(C)C)cc1` the “activation (negative = inhibition)” value was -2.91%. For `CCCNC(=O)C1CCN(S(=O)(=O)c2ccc3[nH]c(=O)ccc3c2)CC1`, the “activation (negative = inhibition)” value was -9.86%. For `COc1ccc(-c2nnc(SCC(=O)/C(C#N)=C(\C)N)o2)cc1`, the “activation (negative = inhibition)” value was 6.56%. In the case of `Cc1ccc(N(O)C(=O)NCCCCNC(=O)N(O)c2ccc(C)cc2)cc1`, the “activation (negative = inhibition)” value is reported as 1.58%. In the case of `COCCNC(=O)CN1C(=O)NC(c2ccccc2)(c2ccccc2)C1=O`, the “activation (negative = inhibition)” value is reported as 2.14%. With `CC(C)(C)C(=O)NC(=S)Nc1ccccc1F` the “activation (negative = inhibition)” value was 22.6%. With `CCOC(=O)c1cc2sccc2n1CC(=O)N1CCCc2ccccc21` the “activation (negative = inhibition)” value was -5.06%. For `O=C(Nc1nc2ccc(F)cc2s1)c1ccc(N2CCCC2=O)cc1`, the “activation (negative = inhibition)” value was 2.48%. For `O=C(NCCc1c[nH]c2ccccc12)C(=O)NCC(c1ccco1)N1CCN(c2ccccc2F)CC1` (stereo not given), the “activation (negative = inhibition)” value was -40.5%. For `COc1ccccc1NC(=S)NCc1ccc(Cl)cc1`, the “activation (negative = inhibition)” value was 1.13%. In the case of `COc1ccccc1OCCCC(=O)NCc1ccco1`, the “activation (negative = inhibition)” value is reported as -1.3%. With `Cc1nc(-c2ccc(S(=O)(=O)Oc3ccc(Cl)cc3Cl)s2)cs1` the “activation (negative = inhibition)” value was -49.3%. In the case of `CCN(CC(=O)N(CC(C)C)c1c(N)n(CC(C)C)c(=O)[nH]c1=O)Cc1nc2ccccc2c(=O)[nH]1`, the “activation (negative = inhibition)” value is reported as -6.08%. In the case of `O=C(CSc1nnc(Cc2cc(=O)[nH]c(=O)[nH]2)n1-c1ccc(Cl)cc1)NC1CCCC1`, the “activation (negative = inhibition)” value is reported as 2.15%. With `CC(C)C(NC(=O)c1ccc([N+](=O)[O-])cc1Cl)C(=O)N1CCCC1` (stereo not given) the “activation (negative = inhibition)” value was 1.06%.
